Calls of active or inactive are those of the source.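 How the source made its calls: active means compounds whose dose series gives a full or clear partial fitted curve of increased nuclear translocation; inconclusive means weak partial curve or effect only at the top dose; inactive means no dose-dependent translocation response.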
Potency means the concentration at half of the fitted maximal effect.

The target in the assay is Glucocorticoid receptor (Homo sapiens) (UniProt P04150). The assay can be described thus: GR-GFP Redistribution (AID 450). The note with it: U2OS GR-GFP nuclear translocation, laser cytometry, 2 h; series mostly up to 20.6 µM.
Sequence of Glucocorticoid receptor (Homo sapiens) (P04150 whole entry, looked up): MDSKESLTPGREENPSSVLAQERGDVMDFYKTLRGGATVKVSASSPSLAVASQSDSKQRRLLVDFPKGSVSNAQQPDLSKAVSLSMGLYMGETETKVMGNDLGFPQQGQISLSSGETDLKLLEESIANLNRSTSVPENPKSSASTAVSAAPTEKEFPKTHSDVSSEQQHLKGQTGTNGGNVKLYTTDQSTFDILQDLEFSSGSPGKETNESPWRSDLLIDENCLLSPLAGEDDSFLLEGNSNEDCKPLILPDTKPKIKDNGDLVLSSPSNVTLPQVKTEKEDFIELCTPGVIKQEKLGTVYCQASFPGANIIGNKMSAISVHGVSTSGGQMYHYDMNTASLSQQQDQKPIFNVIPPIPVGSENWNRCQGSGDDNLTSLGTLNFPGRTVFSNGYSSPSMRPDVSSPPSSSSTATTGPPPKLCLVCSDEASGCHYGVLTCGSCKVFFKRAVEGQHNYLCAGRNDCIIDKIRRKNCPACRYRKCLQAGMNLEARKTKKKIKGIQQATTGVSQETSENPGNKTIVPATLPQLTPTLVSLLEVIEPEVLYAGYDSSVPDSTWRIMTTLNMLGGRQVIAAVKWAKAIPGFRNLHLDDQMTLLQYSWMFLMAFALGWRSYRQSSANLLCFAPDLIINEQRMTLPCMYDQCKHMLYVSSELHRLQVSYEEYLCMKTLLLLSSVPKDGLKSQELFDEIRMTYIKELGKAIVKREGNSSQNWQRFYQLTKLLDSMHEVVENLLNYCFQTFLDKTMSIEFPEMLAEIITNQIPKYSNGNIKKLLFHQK
In the case of `Cc1c(N=Cc2c(O)n(C3CCCCC3)c(=O)[nH]c2=O)c(=O)n(-c2ccccc2)n1C`, the Potency is > 20.6 µM (inactive).

`Cn1c(=O)c2c(nc(SCCN3CCCCC3)n2Cc2ccc(Cl)cc2)n(C)c1=O`: the Potency was > 20.6 µM (inactive).

Turning to `Cc1nnc(NCc2n[nH]c(=O)c3ccccc23)c2ccccc12`, the Potency is > 20.6 µM (inactive).

For the compound `COc1ccc(N2CCN(C3CC(=O)NC3=O)CC2)cc1` (stereo not given), the Potency is > 20.6 µM (inactive).

In the case of `CCc1nc2sc3c(c2c(=O)o1)CCCC3`, the Potency was > 20.6 µM (inactive).

With `CCc1nc(NC2CCCCC2)c(C#N)c2c1COC(C)(C)C2`, the Potency is > 20.6 µM (inactive).

Take `CCOC(=O)C1=C(CSc2nc(-c3ccncc3)ccc2C#N)OC(N)=C(C#N)C1c1cccnc1` (stereo not given): the Potency is > 20.6 µM (inactive).

`CCCSc1nnc2n(-c3ccccc3OC)c(=O)c3c4c(sc3n12)CCC4`: the Potency is > 20.6 µM (inactive).

With `CC(C)c1nc(NCC2CCCO2)c(C#N)c2c1COC(C)(C)C2` (stereo not given), the Potency is > 20.6 µM (inactive).

For the compound `N#Cc1nc(COc2ccccc2Cl)oc1NCc1ccc(F)cc1`, the Potency is > 20.6 µM (inactive).

On to `N#CCSc1nc2c(cc1C#N)CCCCCC2`, for which the Potency was > 20.6 µM (inactive).

Take `N#CC1=C(N)N(c2ccccc2)C(c2ccccc2)C1(C#N)C#N` (stereo not given): the Potency is > 20.6 µM (inactive).

Consider `Clc1ccc(Cl)c(-c2ccc(/C=N/c3ncn[nH]3)o2)c1`, for which the Potency was > 20.6 µM (inactive).

On to `Cc1ccc2nc(NCc3ccccc3)[nH]c2c1`, for which the Potency is > 20.6 µM (inactive).

Take `COc1cccc(-c2nc(N3CCC(C)CC3)c3ccccc3n2)c1O`: the Potency is > 20.6 µM (inactive).

Take `C=CCSc1nnc2n(-c3ccccc3OC)c(=O)c3c4c(sc3n12)CCC4`: the Potency was > 20.6 µM (inactive).

Take `Cc1ccc(S(=O)(=O)N2CCN(c3nc(C)c4c(c3C#N)CC(C)(C)OC4)CC2)cc1`: the Potency was > 20.6 µM (inactive).

For the compound `Cc1cc(C)n(CC2CC(=O)N(c3ccc(F)c(Cl)c3)C2=O)n1` (stereo not given), the Potency is > 20.6 µM (inactive).

On to `CN(C)CCCOC(=O)c1ccc(Cl)cc1Cl`, for which the Potency is > 20.6 µM (inactive).

`COc1ccc(Nc2oc(-c3cccs3)nc2C#N)cc1`: the Potency is > 20.6 µM (inactive).

As for `OCCNc1nc(-c2ccccc2)c2ccccc2n1`, the Potency is > 20.6 µM (inactive).

For `CNC(=O)Nc1cccc(NC(=O)NC)n1`, the Potency was > 20.6 µM (inactive).

Consider `CCCOc1ccc(Cc2nn[nH]n2)cc1`, for which the Potency is > 20.6 µM (inactive).

Turning to `CC(C)c1nc(NCCN2CCOCC2)c(C#N)c2c1COC(C)(C)C2`, the Potency is > 20.6 µM (inactive).

`CC(C)Sc1nnc2n(CCc3ccccc3)c(=O)c3c4c(sc3n12)COC(C)(C)C4`: the Potency was > 20.6 µM (inactive).

With `CC1(C)Cc2c(sc3nc(SCC#N)n(C4CCCCC4)c(=O)c23)CO1`, the Potency is > 20.6 µM (inactive).

On to `CC1(C)Cc2c(C#N)c(SCC(=O)c3ccccc3)nc(N3CCOCC3)c2CS1`, for which the Potency was > 20.6 µM (inactive).

Consider `COC(=O)c1ccc(Oc2nc3ccccc3n3c(C)nnc23)cc1`, for which the Potency is > 20.6 µM (inactive).

`C=CC[N+](C)(C)CCCNC(=O)/C=N/O`: the Potency was > 20.6 µM (inactive).

Regarding `O=S(=O)(c1ccccc1)N1CCC(N2CCCCCC2)CC1`, the Potency is > 20.6 µM (inactive).

As for `CCOC(=O)c1ccc(N=CC2=C(O)CC(c3ccco3)CC2=O)cc1` (stereo not given), the Potency was > 20.6 µM (inactive).

With `CC(C)(C)c1cccc(/C=N/O)c1O`, the Potency was > 20.6 µM (inactive).

As for `CCOC(=O)c1nc2nc(C)c(Cl)c(=O)n2[nH]1`, the Potency is > 20.6 µM (inactive).

With `N#Cc1c(SCC(N)=O)nsc1SCc1ccc(Cl)cc1`, the Potency was > 20.6 µM (inactive).

On to `CCc1c(C)c2cc(Cl)c(O)c(CN3CCCCC3)c2oc1=O`, for which the Potency is > 20.6 µM (inactive).

As to `CCOC(=O)C1=Nc2ccccc2C1=[N+]=[N-]`, the Potency is > 20.6 µM (inactive).

As to `CCOC(=O)CSc1nnc2n(C3CCCCC3)c(=O)c3c4c(sc3n12)CCCC4`, the Potency was > 20.6 µM (inactive).

`CCCSc1nc(N2CCOCC2)c2c(c1C#N)CCCC2`: the Potency is > 20.6 µM (inactive).

With `c1ccc2c(NCC3CCCO3)nc(-c3ccncc3)nc2c1` (stereo not given), the Potency was > 20.6 µM (inactive).

Consider `CCC1(C)Cc2c(sc3c2c(=O)n(C)c2nnc(SCC(=O)c4ccc(Cl)cc4)n32)CO1` (stereo not given), for which the Potency was > 20.6 µM (inactive).

(Values after PubChem BioAssay (NCATS).)
